sEH inhibitor = blocks human soluble epoxide hydrolase activity; recombinant human sEH enzymatic activity assay; inhibition, % at 2 µM; hit rate 0.34% among 91,000; P34913; in the data active = inhibition above about 80%
CYP2C19 activ = increases human CYP2C19 enzyme activity; P33261; recombinant CYP2C19, luciferin-H EGE luminescence; hits give high values; 0 = fully inhibited enzyme, 1 = untreated enzyme; activation factor at 5 µM; 96,000 tested, under 10 active; AID 1025;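 active = activation factor of at least 2 at 5 µM in the primary screen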;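 note: 0 = wells with 2.5 mM tranylcypromine and 1 = vehicle-only wells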
Target sequence (P33261 whole entry, looked up): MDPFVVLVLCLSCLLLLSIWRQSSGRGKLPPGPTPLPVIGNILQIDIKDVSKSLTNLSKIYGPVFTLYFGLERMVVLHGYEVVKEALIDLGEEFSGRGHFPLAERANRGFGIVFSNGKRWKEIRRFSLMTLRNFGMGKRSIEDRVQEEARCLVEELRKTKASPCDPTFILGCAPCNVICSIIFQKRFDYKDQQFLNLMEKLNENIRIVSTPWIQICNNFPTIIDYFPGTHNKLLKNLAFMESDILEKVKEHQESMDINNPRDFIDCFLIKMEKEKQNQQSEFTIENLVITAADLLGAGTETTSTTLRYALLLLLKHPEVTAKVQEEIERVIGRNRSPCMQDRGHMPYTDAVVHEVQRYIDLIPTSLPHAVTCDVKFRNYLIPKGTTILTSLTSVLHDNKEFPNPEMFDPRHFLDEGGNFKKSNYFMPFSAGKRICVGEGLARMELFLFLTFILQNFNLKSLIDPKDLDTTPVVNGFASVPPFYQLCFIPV
CYP2C9 act = CYP2C9 (human) activation; hit rate 1.4% among 96,000; recombinant CYP2C9, luciferin-H conversion, luminescence; hits give high values; factor 1 = untreated enzyme, 0 = blocked; activation factor at 5 µM; P11712;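 active = activation factor of 2 or more for CYP2C9 at a 5 µM dose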;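 note: 0 = sulfaphenazole-blocked wells and 1 = vehicle-only wells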
CYP2C19 inh = inhibitors of human CYP2C19 | inhibition, % at 5 µM | hit rate 21% among 96,000 | CYP2C19 Supersomes, luciferin-H EGE luminescence, 30 min;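 active = CYP2C19 inhibition above a set limit at 5 µM in the primary screen, cut at about 50% in these data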;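 note: plate controls were negative control wells for no effect and 2.5 mM tranylcypromine positive control for full effect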
sEH activator = increases human soluble epoxide hydrolase activity. hit rate 0.04% among 91,000. activation, % at 2 µM. purified human sEH enzymatic activity, activator screen; in the data active = activation above about 37%
CYP2C9 inh = blocks human cytochrome P450 2C9; P11712; CYP2C9 Supersomes, luciferin-H conversion, luminescence; inhibition, % at 5 µM; hit rate 20% among 96,000;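 active = blocking of liver enzyme CYP2C9 beyond about 50% at 5 µM, limit read from the data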
* hit, by the source's call; / = no result given. In the library only some 27% were active in any assay of this set; here they are far more common.

SMILES	sEH inhibitor	CYP2C19 activ	CYP2C9 act	CYP2C19 inh	sEH activator	CYP2C9 inh
O=C(CCSc1ccccc1)N1CCN(C(=O)c2ccco2)CC1	8.2	0.7	0.8	25.4	-5.2	20.1
COc1ccccc1NC(=O)C1CCCN(c2nc(C)cc(C)n2)C1 (stereo not drawn)	-4.7	/	/	/	4.4	/
O=C(NCCc1ccc(Cl)cc1)C1CCN(S(=O)(=O)c2cccs2)CC1	27.9	0.2	0.2	84.4*	-27.4	79.3*
NC(=O)c1nn(-c2ccccc2)nc1N	3.6	1	1	-3.2	-0.1	2.2
COCCn1nnnc1C(c1ccccc1)N1CCN(Cc2ccc3c(c2)OCO3)CC1 (stereo not drawn)	/	0.8	1	18.1	/	0.2
CCOC(=O)c1c(C)[nH]c(C(=O)Cn2nnc(-c3ccc(Cl)cc3)n2)c1C	11.7	1	1	4.6	-12.9	4.5
O=C(CNC(=O)c1ccco1)OCN1C(=O)c2ccccc2C1=O	3.5	1	1	-4.8	-0.5	-4.3
CCCCCn1c(C(Cc2ccccc2)NC(=O)COC)nc2ccccc21 (stereo not drawn)	16.9	0.4	0.6	63.4*	-15.0	42.0
COc1ccc(N2CCN(C(=O)CN(c3ccccc3)S(=O)(=O)c3ccc(OC)cc3)CC2)cc1	3.0	1.2	0.9	-19.1	-3.6	12.0
O=C(CCn1c(=O)sc2ccccc21)NCCCn1ccnc1	-0.1	/	/	/	1.4	/
Cc1ccc(N(C(=O)Cn2nnc(-c3ccc(F)cc3)n2)C(CC(C)C)C(=O)NCC2CCCO2)cc1 (stereo not drawn)	-6.1	0.8	0.6	23.3	8.5	40.0
Cc1sc2nc(C(C)Nc3ccccc3N3CCOCC3)[nH]c(=O)c2c1C (stereo not drawn)	-17.1	0.7	0.5	34.6	15.6	54.5*
O=C(CN(c1ccc2c(c1)OCCO2)S(=O)(=O)c1ccccc1)NCC1CCCO1 (stereo not drawn)	-2.3	0.6	0.2	35.3	0.5	77.4*
CCOC(=O)N1CCC(NC(=O)C2CCN(S(=O)(=O)c3cccc4cccnc34)CC2)CC1	/	1.1	1.5	-5.9	/	-46.3
O=C1c2ccccc2C(=O)N1CCCCSc1nc2ccccc2o1	-10.9	0.2	0.3	80.9*	10.2	66.5*
CCOc1cc(/C=C(/C#N)c2nc3ccccc3[nH]2)ccc1OCc1ccc(C(=O)O)o1	-1.1	/	/	/	1.9	/
CCC(=O)c1ccc(OCC(=O)N2CCc3cc(OC)c(OC)cc3C2)cc1	6.2	0.6	0.6	40.6	-4.7	38.1
CCc1ccc(C2CC(c3ccccc3C)n3nc(N)nc3N2)cc1 (stereo not drawn)	/	0.9	1.1	8.1	/	-11.2
CC(=NCCCn1ccnc1)c1c(O)n(Cc2ccccc2)c(=O)[nH]c1=O	-0.2	0.6	0.2	43.8	2.2	78.4*
CCOc1ccc(C(=O)CSc2nnc(N)s2)cc1	/	0.4	0.7	58.1*	/	34.0
CCN(CC)S(=O)(=O)c1ccc2c(c1)nc(CCC(=O)OCC(=O)N1CCc3ccccc31)n2C	-19.0	0.9	0.6	7.6	23.0	35.7
O/N=C1/CCCSc2ccccc21	3.3	1.1	1	-7.8	-5.3	-2.2
COc1cccc(Cn2nnc(C(=O)NCc3ccccc3Cl)c2N)c1	-5.0	0.8	2.9*	22.6	5.6	-190.4
COc1cc(-c2nnc(Sc3ccc(C(F)(F)F)cc3[N+](=O)[O-])o2)cc(OC)c1OC	4.4	0.6	0.8	39.3	-5.5	19.6
O=C1c2ccccc2NC(c2ccc3c(c2)OCO3)N1O (stereo not drawn)	-21.0	0.8	0.8	16.6	20.4	16.3
SMILES	sEH inhibitor	CYP2C19 activ	CYP2C9 act	CYP2C19 inh	sEH activator	CYP2C9 inh
Cc1ccc(C2=NN(S(C)(=O)=O)C(c3cccs3)C2)cc1 (stereo not drawn)	/	0	0.6	99.3*	/	44.2
O=C(Nc1cccc(NC(=O)c2cccs2)c1)c1ccco1	2.3	1.1	0.8	-10.1	1.3	19.5
CCOc1cccc2sc(NC(=O)CC)nc12	-17.0	0.8	0.3	18.1	16.6	74.9*
O=C(c1ccco1)N(Cc1ccco1)c1ccc(O)cc1	/	0.6	0.5	36.5	/	53.7*
CCOc1ccc(CC(=O)NNC(=S)Nc2ccccc2)cc1Br	-5.1	0.5	0.3	53.2*	4.5	72.3*
Cc1ccc(N2CC(C(=O)NCc3ccc4c(c3)OCO4)CC2=O)cc1C (stereo not drawn)	-1.9	0.9	2.2*	8.2	4.0	-123.5
CCOc1ccc(-c2nnn(CC(=O)NCc3ccc4c(c3)OCO4)n2)cc1	-2.1	/	/	/	4.6	/
Cc1nn(-c2ccccc2)c2c1C(c1ccc(F)cc1F)C(C#N)=C(N)O2 (stereo not drawn)	-0.3	0.3	0.2	67.8*	4.1	82.0*
O=C(CSCc1cccc(CSCC(=O)Nc2ccccc2)n1)Nc1ccccc1	3.9	0.5	0.4	53.1*	-6.4	64.6*
c1ccc(OCCOc2ccccc2-c2nnco2)cc1	-25.4	0.1	0.2	90.6*	25.4	75.3*
CCOc1ccc(NC(=O)C23CC4CC(C2)CC(c2ccccc2)(C4)C3)cc1	39.5	0.6	0.8	37.8	-37.7	23.4
C=CCNS(=O)(=O)c1ccc(OC)c(C)c1	-6.4	0.7	2.7*	30.1	5.9	-171.4
CSc1nc(N)nc(SCC(=O)C(C)(C)C)c1C#N	1.9	0.6	0.3	44.4	1.3	73.2*
COC(=O)c1ccccc1NC(=O)CSc1nnc(-c2ccc(OC)cc2)n1C	3.6	/	/	/	1.3	/
CCOc1ccc(NC(=O)CSc2nc3ccccc3c(=O)n2CCNC(C)=O)cc1	-12.7	0.9	0.9	6.2	13.2	5.9
CCC(=O)N1CCN(C(=O)CC)C1c1ccccc1	-9.2	0.9	1	5.4	10.7	-1.0
COc1ccc(/C=N/N2CCN(c3ccncc3S(=O)(=O)N3CCCCC3)CC2)cc1	-8.2	0.8	1.1	22.4	10.8	-5.3
Clc1cccc(OCCn2cncn2)c1Cl	-7.1	0.2	1.8	84.4*	6.8	-80.6
Cc1nc(COC(=O)c2c(C)nn(-c3ccccc3)c2C)cs1	-2.7	0.5	0.3	47.3	0.7	69.0*
COC(=O)c1cc(-c2c(C)oc3cc(OC(C)C)ccc3c2=O)c(C)o1	/	0.4	0.3	60.1*	/	67.0*
CCN1C(=O)C2(C(C#N)=C(N)Oc3n[nH]c(-c4ccccc4)c32)c2ccccc21 (stereo not drawn)	2.5	1	0.9	1.7	-2.6	12.8
O=C(NCCNC(=O)c1cc(OCC(F)(F)F)ccc1OCC(F)(F)F)Nc1cccc(C(F)(F)F)c1	13.8	0.6	0.3	40.9	-13.3	66.8*
CC(C)n1c(SCC(=O)Nc2ccc3c(c2)OCO3)nc2c1c(=O)n(C)c(=O)n2C	-1.0	0.7	0.4	31.1	0.0	55.2*
CC(=O)C1=C(O)C(=O)N(CCN2CCOCC2)C1c1ccccc1 (stereo not drawn)	-4.8	1	0.8	-3.1	4.5	15.2
CCCC(CCC)C(=O)NNc1cc(=O)c2c(=O)n(C)c(=O)n(C)c2[nH]1	-3.9	1	0.8	-1.3	4.6	16.1
COC(=O)c1ccc(/C(O)=C(\C#N)c2nc3ccccc3s2)cc1	2.3	1	0.4	3.1	-3.5	58.3*
COc1cccc(C2CC(c3ccccc3OC)n3ncnc3N2)c1 (stereo not drawn)	2.5	0	0.3	95.7*	-0.8	66.5*
CCc1ccc(N(CC(=O)NC2CCCC2)S(=O)(=O)c2c(C)noc2C)cc1	-0.5	0.9	0.4	6.9	-0.5	64.5*

Screens deposited in PubChem by several laboratories.
